Here are results for nine molecules from article PMC12864922, “TDP-43 directly inhibits mRNA accumulation in neurites through modulation of mRNA stability”.

In all, about 9,900 sequences were measured (“r (bound/input frequency ratio)”: median about 0.7, highest 2% from about 6.5 on). For the sample, the highest values were picked, then their nearest neighbours and some sequences at random.

B1: ENSMUSG00000061578.1547|Ksr2|98:102 (ssRNA)
RNA: GGGAGUUCUACAGUCCGACGAUCGCUUCGAUAUCCGCAUGCUAUUUAUAAAGUUUUCUACACUUCUCAAAAAAAAAAAUAUUUCUAACCUUGGCUGUUGGACAGUCUGUGAGCCUGUGAGCCGGCAAGCCUGUUGUUUCUACACAUUAGUGCAAUGUUAGUGAGAAUCCAGUGUCUGAGUUAUUAAUGCCAAUAAAGAAUUUGAGAAUUACUGCAUCCGCUGCUGUCACUCCAGGUCAGAACUCUGCUGUUGUCUGUUGGAUGGAAGGAAGCUCCAGAGUGAGGAACAAUGGUUGCUAACUGCCUCUUGCGGUCGCACUAGUGUGGAAUUCUCGGGUGUCAAGG
B2: ENSMUSG00000022095.37|Fam160b2|125:129 (ssRNA)
RNA: GGGAGUUCUACAGUCCGACGAUCGCUUCGAUAUCCGCAUGCUAACCUCACCUGUUGACCCCACGAGCUGAGGUUUCAAGGAGGUGCUGGCUCCUAAGGCAGUGGUAUUCUUGGAGCCUUUUAGAGGAGCUAGAGGAUGGCCAGUGAGCGCCUAGAUGCUGCCCUGCAACACAUGCGUGACUAUCUCUGCUAUAUUGUGACCAGGGCCACAACAUGAGACAACUCCAGGGGCCAGGGAGAUGAACUGCUGUCUUUGAGGCUGGCUAAAAAAACAAUCCAGUCCAGAGAGAUGGGGAGGGGGGGACUCUUGCGGUCGCACUAGUGUGGAAUUCUCGGGUGUCAAGG
B3: ENSMUSG00000032194.151|Kank2|256:260 (ssRNA)
RNA: GGGAGUUCUACAGUCCGACGAUCGCUUCGAUAUCCGCAUGCUAACUUCUAGAAAUACUUUCAGACCUACAGACAAAAAAGAAAAAAGGCCAUUCCGGAGUGACUCCCAGCAUCACAGCCCAGAACCUCCUCCUCAAAGGAGAGUAAACAGAGACUGUGAUACUGACCAAGUACAGGCGCUCGCUAUGAAGCCCAUAUGUUCCUGAUUAAGAGCUGGCUGGCCUCAGAGCACUCCCAGAACUAGCUUAAAGUGACAGGCUUUGCUGAAAUCCAAAGGGACAAAAGAGUAGUUUUAUGUUACACACUCUUGCGGUCGCACUAGUGUGGAAUUCUCGGGUGUCAAGG
B4: ENSMUSG00000029028.13|Lrrc47 (ssRNA)
RNA: GGGAGUUCUACAGUCCGACGAUCGCUUCGAUAUCCGCAUGCUACCCUCCCCACGUGACUGUGGUCCGCUGACAGGCUCCUGUAGGUGUGGGUGUGCUGUAGGUGUCUGUGUGGGUGUGGGUGUGCUGUAGGUGUCUGUGUGGGUGUGGGUGUGCUAUAGGUAUCUGUGGGUGUGCUGUAGGUGUCUGUGUGGGUGUGCUGUAGGUGUCUGUGUAGGUGUGGGUGUGCUGUAGGUGUCUGUGUGGGUGUGCUAGGUGUCUGUAUAGGUGUGGGUGUGCUGUAGAUGUCUGUGUAGGUAUGGGUGCUCUUGCGGUCGCACUAGUGUGGAAUUCUCGGGUGUCAAGG
B5: ENSMUSG00000029028.11|Lrrc47 (ssRNA)
RNA: GGGAGUUCUACAGUCCGACGAUCGCUUCGAUAUCCGCAUGCUACCUGAUCACCCUCCCUCCCCACGUGACUGUGGUCCGCUGACAGGCUCCUGUAGGUGUGGGUGUGCUGUAGGUGUCUGUGUGGGUGUGGGUGUGCUGUAGGUGUCUGUGUGGGUGUGGGUGUGCUAUAGGUAUCUGUGGGUGUGCUGUAGGUGUCUGUGUGGGUGUGCUGUAGGUGUCUGUGUAGGUGUGGGUGUGCUGUAGGUGUCUGUGUGGGUGUGCUAGGUGUCUGUAUAGGUGUGGGUGUGCUGUAGAUGUCUGUGCUCUUGCGGUCGCACUAGUGUGGAAUUCUCGGGUGUCAAGG
B6: ENSMUSG00000029028.13|Lrrc47|42:46;48:52;64:69;71:75;77:81;93:98;100:104;106:110;127:131;143:148;150:154;166:170;173:177;179:183;195:200;202:206;223:227;229:233 … (ssRNA)
RNA: GGGAGUUCUACAGUCCGACGAUCGCUUCGAUAUCCGCAUGCUACCCUCCCCACGUGACUGUGGUCCGCUGACAGGCUCCUGUAGCACACGCACACCUGUAGGUGUCACACACGCACACGCACACCUGUAGGUGUCACACACGCACACGCACACCUAUAGGUAUCUGUGGCACACCUGUAGGUGUCACACACGCACACCUGUAGGUGUCACACAAGCACACGCACACCUGUAGGUGUCACACACGCACACCUAGGUGUCUGUAUAGCACACGCACACCUGUAGAUGUCACACAAGCAUACGGUGCUCUUGCGGUCGCACUAGUGUGGAAUUCUCGGGUGUCAAGG
B7: ENSMUSG00000029028.11|Lrrc47|54:58;60:64;76:81;83:87;89:93;105:110;112:116;118:122;139:143;155:160;162:166;178:182;185:189;191:195;207:212;214:218;235:239;241:2 … (ssRNA)
RNA: GGGAGUUCUACAGUCCGACGAUCGCUUCGAUAUCCGCAUGCUACCUGAUCACCCUCCCUCCCCACGUGACUGUGGUCCGCUGACAGGCUCCUGUAGCACACGCACACCUGUAGGUGUCACACACGCACACGCACACCUGUAGGUGUCACACACGCACACGCACACCUAUAGGUAUCUGUGGCACACCUGUAGGUGUCACACACGCACACCUGUAGGUGUCACACAAGCACACGCACACCUGUAGGUGUCACACACGCACACCUAGGUGUCUGUAUAGCACACGCACACCUGUAGAUGUCUGUGCUCUUGCGGUCGCACUAGUGUGGAAUUCUCGGGUGUCAAGG
B8: ENSMUSG00000029028.12|Lrrc47|48:52;54:58;70:75;77:81;83:87;99:104;106:110;112:116;133:137;149:154;156:160;172:176;179:183;185:189;201:206;208:212;229:233;235:23 … (ssRNA)
RNA: GGGAGUUCUACAGUCCGACGAUCGCUUCGAUAUCCGCAUGCUACACCCUCCCUCCCCACGUGACUGUGGUCCGCUGACAGGCUCCUGUAGCACACGCACACCUGUAGGUGUCACACACGCACACGCACACCUGUAGGUGUCACACACGCACACGCACACCUAUAGGUAUCUGUGGCACACCUGUAGGUGUCACACACGCACACCUGUAGGUGUCACACAAGCACACGCACACCUGUAGGUGUCACACACGCACACCUAGGUGUCUGUAUAGCACACGCACACCUGUAGAUGUCACACAAGGUACUCUUGCGGUCGCACUAGUGUGGAAUUCUCGGGUGUCAAGG
B9: ENSMUSG00000029028.12|Lrrc47 (ssRNA)
RNA: GGGAGUUCUACAGUCCGACGAUCGCUUCGAUAUCCGCAUGCUACACCCUCCCUCCCCACGUGACUGUGGUCCGCUGACAGGCUCCUGUAGGUGUGGGUGUGCUGUAGGUGUCUGUGUGGGUGUGGGUGUGCUGUAGGUGUCUGUGUGGGUGUGGGUGUGCUAUAGGUAUCUGUGGGUGUGCUGUAGGUGUCUGUGUGGGUGUGCUGUAGGUGUCUGUGUAGGUGUGGGUGUGCUGUAGGUGUCUGUGUGGGUGUGCUAGGUGUCUGUAUAGGUGUGGGUGUGCUGUAGAUGUCUGUGUAGGUACUCUUGCGGUCGCACUAGUGUGGAAUUCUCGGGUGUCAAGG

Chain of TDP-43 (Q13148 whole entry): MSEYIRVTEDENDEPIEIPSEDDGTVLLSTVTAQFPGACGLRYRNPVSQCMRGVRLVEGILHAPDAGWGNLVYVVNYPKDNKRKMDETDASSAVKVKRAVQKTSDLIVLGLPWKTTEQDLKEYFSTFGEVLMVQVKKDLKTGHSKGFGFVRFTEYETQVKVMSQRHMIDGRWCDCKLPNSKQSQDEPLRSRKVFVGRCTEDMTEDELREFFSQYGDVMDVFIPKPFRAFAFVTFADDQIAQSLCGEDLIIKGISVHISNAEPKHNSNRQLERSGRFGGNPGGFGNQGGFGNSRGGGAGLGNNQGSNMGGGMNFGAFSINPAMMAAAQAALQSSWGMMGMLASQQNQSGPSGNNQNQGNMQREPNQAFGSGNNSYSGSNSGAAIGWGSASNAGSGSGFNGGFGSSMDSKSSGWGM

This assay has as its target TDP-43 (Homo sapiens, UniProt Q13148 1-414). The experiment in a line: RNA Bind-n-Seq with designed 260-mer pool; 25 mM Tris-HCl, 150 mM KCl, 3 mM MgCl2, BSA (printed 500 mg/mL), 20 units/mL SUPERase IN; pH not stated; 500 nM RNA pool, 1 h, 4 C; TDP-43 5, 50, 500 nM; high values mean tight binding. The note with it: protein: recombinant; tags: SBP (GST cleaved off with PreScission; pGEX-GST-SBP). In short, it runs like this: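 Streptavidin beads captured recombinant SBP-tagged TDP-43 at 5, 50 or 500 nM, and the beads were incubated for 1 h at 4 °C with 500 nM of an in vitro-transcribed pool of 260-nt 3′ UTR oligos in 25 mM Tris-HCl, 150 mM KCl, 3 mM MgCl2, BSA and SUPERase IN. After washing, bound RNA was eluted with biotin, reverse transcribed, PCR-amplified and sequenced. Binding is reported as R, the mapped-read-normalized abundance of each oligo in the bound sample divided by its abundance in the input. Two independent protein batches served as duplicates.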
As for B1, the binding signal was 0.38 R (bound/input frequency ratio). The result for B2 reads 1.26 R (bound/input frequency ratio). Take B3: the binding signal was 0.163 R (bound/input frequency ratio).

With B4, the binding signal was 7.14 R (bound/input frequency ratio).

On to B5, for which the binding signal was 7.32 R (bound/input frequency ratio).

Turning to B6, the binding signal is 1.01 R (bound/input frequency ratio). The result for B7 reads 1.45 R (bound/input frequency ratio); that for B8, 1.21 R (bound/input frequency ratio); that for B9, 5.27 R (bound/input frequency ratio).
